Results taken from PubChem BioAssay AID1159580 (chemical genetic matrix, 2015).
About 2,000 (36%) of roughly 5,500 compounds were called active. Inconclusive results (about 18%) are left out. Cut-off read from the data, not from the text of the source: active = normalized growth mostly below about 0.91 (no sharp cut-off); inconclusive = no clear call, values can overlap the other calls; inactive = mostly above about 0.92. This is one part of the list.

Experiment: chemical genetic growth profiling, strain panel (AID 1159580);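 note: tested at 20 µM; growth read once vehicle control cultures reached saturation at 30 °C; 1 = growth at the plate median or of vehicle wells; lower values mean less growth of the strain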
Conditions: S. cerevisiae deletion strains, growth OD

Measured: normalized growth

CCN(CC)CCNC(=O)c1c(-c2c(Cl)cccc2Cl)noc1C
inactive: locus YAL013W, strain DEP1, active compounds read low 0.996 | locus YBR229C, strain ROT2, active compounds read low 1.01 | locus YCL061C, strain MRC1, active compounds read low 1.02 | locus YDL101C, strain DUN1, active compounds read low 1 | locus YDR150W, strain NUM1, active compounds read low 0.903 | locus YEL061C, strain CIN8, active compounds read low 1.04 | locus YGR078C, strain PAC10, active compounds read low 1.01 | locus YHR030C, strain SLT2, active compounds read low 1.07 | locus YHR087W, strain rtc3, active compounds read low 0.998 | locus YJR043C, strain POL32, active compounds read low 1.03 | locus YJR075W, strain HOC1, active compounds read low 0.982 | locus YLR039C, strain RIC1, active compounds read low 1.16 | locus YLR058C, strain SHM2 (second series), active compounds read low 0.99 | locus YLR085C, strain ARP6, active compounds read low 1.05 | locus YLR262C, strain YPT6, active compounds read low 1.15 | locus YML094W, strain GIM5, active compounds read low 1.02 | locus YMR219W, strain ESC1, active compounds read low 1.01 | locus YMR263W, strain SAP30, active compounds read low 0.992 | locus YNL153C, strain GIM3, active compounds read low 0.99 | locus YNL298W, strain CLA4 (second series), active compounds read low 1.05 | locus YNL322C, strain KRE1, active compounds read low 1 | locus YNR030W, strain Alg12, active compounds read low 1.02 | locus YOL006C, strain TOP1, active compounds read low 1.03 | locus YPL055C, strain LGE1, active compounds read low 0.99 | locus YPL241C, strain CIN2, active compounds read low 1.01 | locus YPR135W, strain CTF4, active compounds read low 0.973
